Shiga toxin inh = A qHTS for Small Molecule Inhibitors of Shiga Toxin. Vero cells, Shiga toxin protein synthesis inhibition reporter. inhibition, % at 38.7 µM. 290,000 tested, 9.2% active; in the data active = inhibition mostly above about 28%, no sharp cut-off; inactive = mostly below about 43%; note: 0% is about no effect
CHX counter = Cycloheximide Counterscreen for Small Molecule Inhibitors of Shiga Toxin; cell reporter, cycloheximide protein synthesis inhibition counterscreen; max response, %; 300,000 tested, 12% active; AID 2314, 2010; in the data active = max response mostly above about 13%, no sharp cut-off; inactive = mostly below about 14%; note: read at 38.3 µM for the half of the compounds with a filed dose; 0% is about no effect
NS1 inh = qHTS Assay for Inhibitors of Influenza NS1 Protein Function | Potency, µM (series often up to 46.1 µM), for inactives: at the highest dose activity, positive = more growth | 270,000 tested, 0.4% active; calls by dose curve; note: potency is the fitted concentration of half-maximal effect; actives are rising curves; nearly all actives have a fitted effect of over 50% in size
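Growth recovery, yeast-based: influenza A NS1 expressed in S. cerevisiae causes slow growth, and suppressors are detected by OD600. The parent strain without NS1 is used as positive control.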
Pf growth 96h = Primary qHTS for delayed death inhibitors of the malarial parasite plastid, 96 hour incubation. Potency, µM (doses to about 28.7 µM), for the others: at the top dose activity change, negative = inhibition, usual class: inhibitors. P. falciparum luciferase reporter growth, 96 h. 320,000 tested, 6.9% active. AID 504834, 2011; note: potency is the fitted concentration of half-maximal effect; % is set by controls: 0 for no effect and ±100 for the full control effect
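P. falciparum expressing integrated firefly luciferase, in erythrocytes at 2% hematocrit, 0.05% parasitemia, incubated with compounds 96 h at 37 C, 5% CO2. Growth inhibition read as loss of luminescence; two-generation exposure targets delayed-death apicoplast inhibitors.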
Pf growth 48h = Primary qHTS for delayed death inhibitors of the malarial parasite plastid, 48 hour incubation; P. falciparum luciferase growth in erythrocytes, 48 h; Potency, µM (titrated, usually from 28.7 µM), for the others: at the highest dose activity change, negative = inhibition, usual class: inhibitors; 310,000 tested, 5.9% active; AID 504832, 2011; note: potency is the fitted concentration of half-maximal effect; % is set by controls: 0 for no effect and ±100 for the full control effect
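Here the parasites carry a stable luciferase gene and grow inside erythrocytes in Albumax-based RPMI medium with compound for one erythrocytic cycle. Activity is scored as loss of luminescent signal.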
Giardia FBPA inh = qHTS Assay for Inhibitors of Fructose-1,6-bisphosphate Aldolase from Giardia Lamblia; 290,000 tested, 0.71% active; Potency, µM (doses to about 59.6 µM), for inactives: at the top dose activity, negative = inhibition, usual class: inhibitors; purified Giardia FBPA; note: potency is the fitted concentration of half-maximal effect; % is set by controls: 0 for no effect and ±100 for the full control effect; nearly all actives have a fitted effect of over 55% in size
Target sequence (A8B2U2 whole entry, looked up): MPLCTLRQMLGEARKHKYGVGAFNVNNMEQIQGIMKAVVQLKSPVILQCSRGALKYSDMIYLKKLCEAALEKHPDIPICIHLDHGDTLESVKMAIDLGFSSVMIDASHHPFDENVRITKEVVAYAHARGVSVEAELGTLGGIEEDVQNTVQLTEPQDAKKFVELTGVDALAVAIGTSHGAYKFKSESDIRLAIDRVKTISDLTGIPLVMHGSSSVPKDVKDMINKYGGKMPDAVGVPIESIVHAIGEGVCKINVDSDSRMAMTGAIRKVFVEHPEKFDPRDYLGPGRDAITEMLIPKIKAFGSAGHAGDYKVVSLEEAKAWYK
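Giardia FBPA (40 nM reagent) was preincubated 10 min at RT with compound (up to 57.5 uM final), then substrate plus GAPDH/TPI/NAD/arsenate coupling system with diaphorase/resazurin was added; resorufin fluorescence (525/598 nm) was read after 20 min.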
Active calls of the source: *; ? = inconclusive; . = no result given; [ ] = remark or other dose. Rows were chosen to be rich in hits. Some 21% of all compounds tested hit in one or more screens of this group. Unless noted, calls come from the whole dose curve; as a rule, active = well fitted curve in the direction sought with a large enough effect; inconclusive = small, poorly fitted or top-dose-only effect, or another doubt; inactive = no such curve, though single readings can be large; an effect the other way counts as inactive or inconclusive.

SMILES | Shiga toxin inh | CHX counter | NS1 inh | Pf growth 96h | Pf growth 48h | Giardia FBPA inh
O=C(Cn1ccc2ccccc2c1=O)NCC(=O)N1CCN(c2ccc(F)cc2)CC1 | -5.7 | 1.5 | -3.5% | ? | 29.4% | 0.3%
CCCCC(CC)C(=O)Nc1ccc(Nc2ccccc2)cc1 (stereo unspecified) | -6.9 | 3.9 | 5.3% | ? | ? | -0.2%
C=CCOc1ccc(/C=C2\SC(=S)N(NS(=O)(=O)c3ccc(C)cc3)C2=O)cc1 | -1.3 | -7.2 | 9.8% | 9.6% | 15.8% | ?
O=C(CCCN1C(=O)c2ccccc2C1=O)N1CCN(c2ccccn2)CC1 | -2.4 | -2.1 | -2.7% | 23.5% | -11.0% | -0.8%
N#Cc1ccc(-c2cn3c(n2)SCC3)cc1 | 63.8* | 36.1* | 0.2% | 103.0% | 96.3% | 13.0%
Cc1ccc(NC(=O)C2CCN(C(=O)c3ccccc3C)CC2)nc1 | . | . | . | 0.2% | ? | .
COc1cc2[nH]c3c(N4CCN(c5ccccn5)CC4)ncnc3c2cc1OC | -7.8 | -3.8 | -35.2% | 14.7µM* | 9.28µM* | -5.4%
CC1(C)Cc2c(sc(NC(=O)c3ccccc3Cl)c2C(=O)O)CO1 | 29.0 | 17.7 | -2.5% | -2.4% | 42.2% | ?
CCOC(=O)C1CCCN(C(=O)CN2CCN(Cc3ccc(Cl)cc3)C2=O)C1 (stereo unspecified) | -2.6 | -2.9 | -13.9% | 1.65µM* | -5.5% | -0.1%
CC(Cc1ccccc1)NC(=S)CN1CCCC1=S (stereo unspecified) | -6.1 | 8.2 | -60.5% | 0.7% | -9.5% | -13.8%
CSCCC(NS(=O)(=O)c1ccccc1F)C(=O)Nc1cccc(C)n1 (stereo unspecified) | -2.2 | 0.5 | 9.7% | -23.2% | ? | .
N#Cc1c(NC(=O)c2cnn3cccnc23)sc2c1CCCC2 | 41.3 | 14.1 | 2.4% | 28.5% | 52.1% | 0.9%
COc1ccccc1NC(=O)CC(NCc1ccccc1)C(=O)O (stereo unspecified) | 2.5 | -1.3 | 8.0% | 2.62µM* | 2.3% | -6.6%
CCCCCCc1nc2ccccc2c(=O)n1N | 21.4 | 21.2 | -17.1% | ? | 17.2% | -0.2%
CC(/C=C/C(=O)NO)=C\[C@@H](C)C(=O)c1ccc(N(C)C)cc1 | 28.4 | -3.8 | . | . | . | 2.6%
COc1ccccc1C(=O)N/N=C/c1cnc2ccccc2n1 | 125.3* | 58.6* | -29.7% | 81.0% | 114.6% | -4.5%
Cc1[nH]n(-c2ccccc2)c(=O)c1C=NC1CCCCCC1 | 38.7 | 20.0* | -3.1% | 33.3%[5.75 µM] | -5.0% | -1.0%
CCOc1ccc(S(=O)(=O)N2CCC(C(=O)N3CCCC3)CC2)cc1C | -3.5 | -6.0 | -5.7% | 8.9% | -9.8% | 6.5%
CC1CC(=O)NN1C(=O)c1ccccc1 (stereo unspecified) | -10.3 | -2.7 | 2.7% | 2.3% | 11.0% | ?
CC(C)(C)CN1CCN(Cc2cc3ccccc3[nH]2)CC1CCO (stereo unspecified) | -2.2 | -3.1 | 8.7% | 5.22µM* | 12.1% | 0.9%
CCCCCC(=O)c1cc(CC(C(=O)OC)C(=O)OC)cc2cc(OC)c(OC)cc12 | . | . | . | . | . | -2.6%[12.9 µM]
COc1ccc(C(=O)NCCSCc2cccc(Cl)c2)cc1OC | -6.2 | -1.2 | -23.9% | ? | ? | 9.7%
CCC(NC(=O)CCc1nnc(-c2cc(C)on2)o1)C12CC3CC(CC(C3)C1)C2 (stereo unspecified) | 30.2 | 17.8* | -15.8% | 8.6% | ? | 11.2%
COC(=O)c1cn(C(=O)/C=C/c2ccc(OC)c(OC)c2)c2ccccc12 | 4.0 | 2.4 | 2.0% | 93.7% | ? | -6.2%
CC(C)NC(=O)/C(=N\O)c1ccccc1 | -10.1 | -3.5 | 4.7% | 46.2% | 34.0% | -0.8%
SMILES | Shiga toxin inh | CHX counter | NS1 inh | Pf growth 96h | Pf growth 48h | Giardia FBPA inh
CC(=O)CC(C)(C)Nc1nc2ccc([N+](=O)[O-])cc2o1 | 48.6 | 12.6 | 0.8% | 33.5% | 30.4% | 1.2%
Cc1ccc(S(=O)(=O)N2CC(O)CC2C(=O)OCc2nc3sc(C)c(C)c3c(=O)[nH]2)cc1 (stereo unspecified) | -2.1 | -4.0 | 18.6% | 13.1µM* | 11.7µM* | -8.5%
O=C(CN1CCN(CC(=O)Nc2ccccc2Cl)CC1)Nc1ccc2c(c1)OCCO2 | 6.1 | 3.3 | -18.8% | -16.2% | ? | -11.0%
Nc1c2c(nc3ccccc13)CCN(Cc1ccccc1)C2 | 5.1 | 14.6* | -3.0% | 8.28µM* | ? | -19.4%
O=C(Cc1cccc(NC(=O)C2CCN(C(=O)c3ccccc3)CC2)c1)Nc1cccc(C(=O)N2CCCC2)c1 | . | . | . | -3.9% | ? | .
Oc1ccccc1C1C=C(c2ccc3c(c2)OCO3)NC(c2cccc(F)c2)N1 (stereo unspecified) | 95.6* | 58.0* | . | . | . | .
CN(C)CCNC(=O)c1c(CSc2ccccc2)noc1C(=O)NCc1ccccc1 | -3.3 | -4.9 | 1.4% | 9.28µM* | ? | 4.9%
CCC(C)N(C(=O)CSc1nnc2ccccn12)C1CCS(=O)(=O)C1 (stereo unspecified) | . | . | . | 12.8% | -15.7% | .
O=C(NCc1cccnc1)C(=O)NCC1OCCCN1S(=O)(=O)c1ccc(F)cc1 (stereo unspecified) | -33.7 | 0.5 | 9.9% | 14.6% | 2.4% | .
Cc1ccc(-c2cc(C(=O)Nc3ccc(S(=O)(=O)N4CC(C)OC(C)C4)cc3)[nH]n2)c(O)c1 (stereo unspecified) | 7.6 | -1.0 | 3.0% | 0.657µM* | 0.262µM* | -5.6%
N#CC(C(=O)Nc1ccccc1)=C1CCCCC1 | 15.8 | 14.8* | 15.0% | 24.5% | 19.4% | 1.2%
O=C(NCCC1=CCCCC1)C(c1ccccc1)c1ccccc1 | -13.6 | -2.2 | -3.3% | ? | ? | 1.0%
Cc1nc(CN(C)C(=O)C2CCC(=O)N(CCc3cccc(F)c3)C2)cs1 (stereo unspecified) | 4.5 | -1.8 | 5.6% | 25.7% | 1.5% | .
Cc1nc(-c2cccc(NC(=O)c3cccs3)c2)cs1 | 32.7 | 16.5* | -24.3% | ? | ? | -4.9%
Cc1ccc(C(=O)N/N=C/C=C/c2ccccc2)cc1 | 48.8 | 24.7* | -0.1% | 1.65µM* | -29.8% | 7.5%
COc1ccc(C2=C(Nc3ccccc3)c3ccccc3C2=O)cc1 | 5.1 | 7.7 | -8.0% | -92.7% | 1.04µM* | 1.2%
CC1(C)Cc2ccccc2-c2nnc(-c3ccccc3)n21 | -14.8 | 6.1 | 4.4% | . | -8.6% | 0.2%
CCOP(=S)(OCC)OCCSCC | 14.5 | -2.8 | . | . | . | -1.0%
O=C(CSc1ccc(Cl)cc1)Nc1cccc(-c2nc3ncccc3o2)c1 | 5.9 | -0.9 | -7.2% | ? | ? | 4.8%
CCCn1c(CN2CCN(C(=O)OCC)CC2)nc2cc(NC(C)=O)ccc21 | -2.2 | -1.7 | 0.2% | -11.9% | -8.8% | -19.4%

Assay outcomes: PubChem BioAssay, National Center for Advancing Translational Sciences (NCATS)
